20 molecules from PubChem BioAssay (NCI) can be followed below.

“And” between values parts separate entries of the source, which are not always exact repeats. Equal values may be shown once. Compounds without any hit were thinned out: in the full panel of roughly 79,000, 15% have a hit. A structure can be active in one record and inactive in another. The source made the active and inactive calls. Rule as the data show it: active = growth inhibition above about 70%; inactive = the rest.

Assay [1] is described as follows: NCI Yeast Anticancer Drug Screen. Data for the rad50 strain (AID 155).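 Also: 0% = growth of vehicle-only cultures of the same strain.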 Particulars: S. cerevisiae rad50 strain growth inhibition; at 50.0 µM; stronger effect = higher value. The procedure, abridged: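 Vehicle-treated cultures provide the reference for the growth inhibition reported for compound-exposed, repair-deficient yeast.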
Assay [2] can be described thus: NCI Yeast Anticancer Drug Screen. Data for the mec2-1 strain (AID 157). Particulars: S. cerevisiae mec2-1 strain, at 50.0 µM, stronger effect = higher value. The procedure, abridged:
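Each compound was tested on mec2-1 yeast, a strain altered in DNA damage repair or cell cycle control. Growth inhibition is reported relative to vehicle.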

Assay [3] in a line: NCI Yeast Anticancer Drug Screen. Data for the sgs1 mgt1 strain (AID 161).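 Also: 0% = growth of cultures given vehicle only.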 To be noted: S. cerevisiae sgs1 mgt1 strain, at 50.0 µM, stronger effect = higher value. The procedure, abridged:
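Read-out: growth inhibition vs vehicle controls. Cells: mutant yeast strain deficient in DNA damage repair.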

The nature of assay [4]: NCI Yeast Anticancer Drug Screen. Data for the cln2 rad14 strain (AID 165).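 Also: 0% = growth equal to vehicle treated cultures.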 To be noted: S. cerevisiae cln2 rad14 strain, at 50.0 µM, stronger effect = higher value. In a few lines: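 Test compounds were added to cln2 rad14 yeast cultures; inhibition of growth was then determined by comparison with vehicle treatment.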
Assay [5] in a line: NCI Yeast Anticancer Drug Screen. Data for the bub3 strain (AID 167). To be noted: S. cerevisiae bub3 mutant strain, at 50.0 µM, stronger effect = higher value. In a few lines:
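Mutant yeast screening strain plus compound; vehicle-treated cultures serve as the 0% inhibition reference.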

Assay [6] in a line: NCI Yeast Anticancer Drug Screen. Data for the mlh1 rad18 strain (AID 175). Particulars: S. cerevisiae mlh1 rad18 strain growth inhibition; at 50.0 µM; stronger effect = higher value. In a few lines:
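Inhibition values reflect reduced growth of mutant yeast versus vehicle-treated controls following compound exposure; the mutations affect DNA damage repair.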

With `ClCCN(CCCl)Cc1c2ccccc2cc2c1ccc1ccccc12`, the growth inhibition is 48.5% (inactive) in assay [1]; 9.2% (inactive) in assay [2]; 46.8% (inactive) in assay [3]; -38.3% (inactive) in assay [4]; -2.5% (inactive) in assay [5]; 65.5% (inactive) in assay [6].

On to `Cc1csc2n/c(=N/[N+](=O)[O-])sn12`, for which the growth inhibition in assay [1] is 51.5% (inactive); in assay [2], 26.9% (inactive); in assay [3], 46.8% (inactive); in assay [4], -12.5% (inactive); in assay [5], 50.4% (inactive); in assay [6] it was 44.1% (inactive).

Regarding `CCC[CH2][Sn]([CH2]CCC)([CH2]CCC)[CH2]CC(=O)OC`, the growth inhibition was 99.5% (active) in assay [1]; 99.4% (active) in assay [2]; 99.5% (active) in assay [3]; 99.3% (active) in assay [4]; 99% (active) in assay [5]; 99.5% (active) in assay [6].

As to `COc1ccc2c(c1OC(C)=O)-c1cc(O)cc3c1C(C2)N(C(=O)CN(CCCl)CCCl)CC3` (stereo not given), the growth inhibition in assay [1] was 19.6% (inactive) and 6.5% (inactive); in assay [2], 8.65% (inactive) and 5.4% (inactive); in assay [3] it was 24.7% (inactive) and -25.4% (inactive); in assay [4] it was 10.8% (inactive) and -4.95% (inactive); in assay [5] it was 22.2% (inactive) and -7.95% (inactive); in assay [6], -21.7% (inactive) and -30.4% (inactive).

Regarding `S=c1sc(-c2ccc(Cl)cc2)c[se]1`, the growth inhibition in assay [1] is 4.45% (inactive); in assay [2], 3.85% (inactive); in assay [3], -13.3% (inactive); in assay [4] it was -33.2% (inactive); in assay [5], 1.7% (inactive); in assay [6], -5.05% (inactive).

In the case of `COC(=O)C(N)Cc1ccc(OC)c(N(CCCl)CCCl)c1` (stereo not given), the growth inhibition was 17% (inactive) in assay [1]; -0.6% (inactive) in assay [2]; -11.2% (inactive) in assay [3]; 2.8% (inactive) in assay [4]; 3% (inactive) in assay [5]; 6.55% (inactive) in assay [6].

Regarding `[Cl][Pt+2][Cl].[NH-]c1ccc(Cl)cc1[NH-]`, the growth inhibition was 9.7% (inactive) in assay [1]; -11.9% (inactive) in assay [2]; -3.05% (inactive) in assay [3]; 8.15% (inactive) in assay [4]; -11.1% (inactive) in assay [5]; 7.5% (inactive) in assay [6].

Turning to `COc1ccc2ccc3oc([N+](=O)[O-])cc3c2c1`, the growth inhibition in assay [1] was 14.8% (inactive); in assay [2], 25.7% (inactive); in assay [3], -23.9% (inactive); in assay [4], -14% (inactive); in assay [5], -36% (inactive); in assay [6] it was -36% (inactive).

Consider `CC(C)=CC1C(C(=O)OCc2ccc(Cl)c(Cl)c2)C1(C)C` (stereo not given), for which the growth inhibition was 4.25% (inactive) in assay [1]; -2.5% (inactive) in assay [2]; 8.9% (inactive) in assay [3]; 16.9% (inactive) in assay [4]; 8.9% (inactive) in assay [5]; 5.25% (inactive) in assay [6].

`CC([NH-])C[NH-].[NH2-].[NH2-].[Pt+4]` (stereo not given): the growth inhibition was 17.1% (inactive) in assay [1]; -5.65% (inactive) in assay [2]; -10.3% (inactive) in assay [3]; -6.25% (inactive) in assay [4]; 5.8% (inactive) in assay [5]; -12.3% (inactive) in assay [6].

Consider `O=C(COc1ccc(Cl)cc1C(=O)O)Nc1cccc(NC(=O)Nc2cccc(S(=O)(=O)F)c2)c1`, for which the growth inhibition in assay [1] is 2.3% (inactive); in assay [2], -13.3% (inactive); in assay [3] it was -12.9% (inactive); in assay [4], -17.9% (inactive); in assay [5], 1.95% (inactive); in assay [6], 11.6% (inactive).

Consider `CN(N=O)C(=O)NC1CCCCC1`, for which the growth inhibition is -18.6% (inactive) in assay [1]; -0.25% (inactive) in assay [2]; -1.25% (inactive) in assay [3]; -4.45% (inactive) in assay [4]; -1.95% (inactive) in assay [5]; 13.8% (inactive) in assay [6].

In the case of `O=c1oc2ccccc2c(O)c1C(c1ccc(O)cc1)c1c(O)c2ccccc2oc1=O`, the growth inhibition in assay [1] was -1.35% (inactive); in assay [2] it was 3.1% (inactive); in assay [3] it was -6.4% (inactive); in assay [4], -2.95% (inactive); in assay [5] it was -3% (inactive); in assay [6], -33.9% (inactive).

For `CCC(C)(C)OC(=O)CCl`, the growth inhibition in assay [1] is -0.25% (inactive); in assay [2], 1.25% (inactive); in assay [3] it was 7.8% (inactive); in assay [4], 5.2% (inactive); in assay [5], 36.7% (inactive); in assay [6], -5.15% (inactive).

In the case of `c1cc2c(cc1C1OCC3C(c4ccc5c(c4)OCO5)OCC13)OCO2` (stereo not given), the growth inhibition is 75.1% (active) and 30.8% (inactive) in assay [1]; 74.6% (active) and -0.05% (inactive) in assay [2]; 82.5% (active) and 57.4% (inactive) in assay [3]; 44.4% (inactive) and 34.4% (inactive) in assay [4]; 81.5% (active) and 54.3% (inactive) in assay [5]; 67% (inactive) and 31.7% (inactive) in assay [6].

On to `C1CCC2[N-]CCCC2C1.C1CCC2[N-]CCCC2C1.O=[N+]([O-])O.O=[N+]([O-])O.[Cu+2]` (stereo not given), for which the growth inhibition in assay [1] is 21.6% (inactive); in assay [2], 21.6% (inactive); in assay [3] it was 15.2% (inactive); in assay [4], -19.2% (inactive); in assay [5], -4.35% (inactive); in assay [6], 25.1% (inactive).

As for `O=C(O)c1cc(CCl)ccc1O`, the growth inhibition in assay [1] is -0.05% (inactive); in assay [2], -7.95% (inactive); in assay [3], -15.7% (inactive); in assay [4], -14% (inactive); in assay [5] it was 4.75% (inactive); in assay [6] it was -1.7% (inactive).

With `CC(Br)C(=O)NC(C)C(=O)O` (stereo not given), the growth inhibition in assay [1] was -19.6% (inactive) and -15.2% (inactive); in assay [2], -16.6% (inactive) and -19.9% (inactive); in assay [3], -12.4% (inactive); in assay [4], 5.75% (inactive); in assay [5], -17.6% (inactive); in assay [6] it was -28.6% (inactive) and -21.2% (inactive).

In the case of `COP(=O)(OC)OC.COP(=O)(OC)OC.COP(=O)(OC)OC.COP(=O)(OC)OC.COP(=O)(OC)OC.COP(=O)(OC)OC.[Mn+2].[O-][Cl+3]([O-])([O-])O`, the growth inhibition in assay [1] was 43% (inactive); in assay [2], -35% (inactive); in assay [3], -17.1% (inactive); in assay [4] it was -14.9% (inactive); in assay [5], -18.2% (inactive); in assay [6], -9% (inactive).

As for `c1cc(CCN2CCCCC2)ccn1`, the growth inhibition is -2.75% (inactive) in assay [1]; -6.25% (inactive) in assay [2]; -26.5% (inactive) in assay [3]; -81.7% (inactive) in assay [4]; -21.4% (inactive) in assay [5]; -25.1% (inactive) in assay [6].
